Measured values from PubChem BioAssay AID1224921 (Broad Institute, 2016).
Among all 1,400 compounds or so, about 350 (25%) were called active. About 2% were inconclusive and are not listed. These entries were drawn from the full list. Potency and affinity values are given separately. A number with no mark means an inactive call. No rule for the calls is given here.

Experiment: C. difficile growth inhibition, confirmation, 4-point retest (AID 1224921);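 also: plate controls were DMSO wells for no effect and levofloxacin 16 µg/mL wells for full effect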
Conditions: Clostridioides difficile clinical isolate growth, OD600, 24 h, stronger effect = lower value; at 30 µM unless noted

SMILES	max activity
COc1ccc(NC(=O)N[C@H]2C=C[C@@H](CC(=O)NC3CCCCC3)O[C@H]2CO)cc1	-14.6% [at 1.95 µM]
COc1ccc(CN(C)C[C@H]2OCCCC[C@@H](C)Oc3ccc(NC(=O)Nc4ccc(F)cc4)cc3C(=O)N([C@@H](C)CO)C[C@@H]2C)cc1	19.8% [at 8 µM]
COCC#Cc1ccc2c(c1)O[C@H](CN(C)C)[C@@H](C)CN([C@H](C)CO)S2(=O)=O	7.09%
CO[C@H]1CN(C)C(=O)c2cc(NC(=O)c3ccccc3)ccc2OC[C@@H](C)N(C)C[C@@H]1C	-8.25% [at 8 µM]
C[C@@H]1CN([C@@H](C)CO)C(=O)c2c(c3ccccc3n2C)-c2ccccc2CO[C@@H]1CN(C)S(=O)(=O)c1cccc(F)c1	6.96% [at 8 µM]
C[C@H](CO)N1C[C@H](C)[C@H](CN(C)C(=O)[C@H](C)c2ccccc2)OCc2ccccc2-c2ccccc2C1=O	12.5% [at 1.95 µM]
C[C@@H]1CN([C@H](C)CO)C(=O)c2cccc(NC(=O)Nc3ccc(C(F)(F)F)cc3)c2O[C@H]1CN(C)C(=O)Nc1ccccc1	25.7% [at 8 µM]
C[C@@H]1CN([C@H](C)CO)C(=O)c2cccc(NC(=O)Nc3ccc(C(F)(F)F)cc3)c2O[C@@H]1CN(C)C(=O)Nc1cccc2ccccc12	40.5% [at 1.95 µM]
C[C@H](CO)N1C[C@H](C)[C@@H](CN(C)C(=O)Nc2ccccc2)Oc2c(NC(=O)Nc3ccc(C(F)(F)F)cc3)cccc2C1=O	46.6% [at 8 µM]
C[C@@H]1CN([C@@H](C)CO)C(=O)c2cccc(NC(=O)Nc3ccc(C(F)(F)F)cc3)c2O[C@H]1CN(C)C(=O)Nc1cccc2ccccc12	30.6% [at 1.95 µM]
C[C@@H]1CN([C@@H](C)CO)C(=O)c2cccc(NC(=O)Nc3ccc(C(F)(F)F)cc3)c2O[C@H]1CN(C)C(=O)Nc1ccccc1	29.3%
C[C@H]1CN([C@@H](C)CO)S(=O)(=O)c2ccc(-c3ccccc3F)cc2O[C@@H]1CN(C)Cc1ccncc1	27%
C[C@H](CO)N1C[C@H](C)[C@@H](CN(C)C(=O)C2CCCCC2)Oc2ncc(-c3ccccc3F)cc2C1=O	-11.4% [at 8 µM]
C[C@H]1CN([C@@H](C)CO)C(=O)Cc2cc(NS(C)(=O)=O)ccc2O[C@H]1CN(C)Cc1ccccc1	10.4%
COc1ccccc1C(=O)Nc1ccc2c(c1)OC[C@@H](C)N(CC1CC1)C[C@@H](C)[C@H](OC)CN(C)C2=O	19.1%
CO[C@@H]1CN(C)C(=O)c2ccc(NC(=O)c3nc4ccccc4s3)cc2OC[C@@H](C)N(Cc2ccncc2)C[C@H]1C	30.6%
CCCC#Cc1ccc2c(c1)O[C@H](CN(C)Cc1ccncc1)[C@H](C)CN([C@H](C)CO)S2(=O)=O	6.31%
C[C@@H]1CN([C@H](C)CO)C(=O)c2cccc(NC(=O)Nc3ccc4c(c3)OCO4)c2O[C@H]1CN(C)S(=O)(=O)c1ccc(Cl)cc1	-12.1% [at 8 µM]
CC(C)CC#Cc1ccc2c(c1)O[C@@H](CN(C)Cc1cccnc1)[C@H](C)CN([C@@H](C)CO)S2(=O)=O	42%

SMILES	max activity
COc1ccccc1C#Cc1ccc2c(c1)O[C@H](CN(C)Cc1ccncc1)[C@@H](C)CN([C@@H](C)CO)S2(=O)=O	48.6%
CCCNC(=O)N(C)C[C@@H]1Oc2cc(C#Cc3ccccn3)ccc2S(=O)(=O)N([C@@H](C)CO)C[C@H]1C	9.97%
CO[C@H]1O[C@H](CO)[C@@H](OC(=O)Nc2ccc3c(c2)OCO3)[C@H](OC(=O)Nc2ccccc2)[C@H]1OC(=O)Nc1ccccc1	10.7%
CCC(=O)N[C@H]1C=C[C@@H](CC(=O)OC)O[C@@H]1CO	-10.5%
CN1C(=O)c2cc(NC(=O)Cc3ccccc3)ccc2OC[C@H]2O[C@@H](CC(=O)NCC3CC3)CC[C@H]21	-7.83%
O=C(C[C@@H]1C[C@@H]2c3cc(NC(=O)Nc4ccc(C(F)(F)F)cc4)ccc3O[C@@H]2[C@H](CO)O1)NCc1ccc(Cl)cc1	27.7%
CCC(=O)Nc1ccc2c(c1)OC[C@H](C)N(CC1CCCCC1)C[C@@H](C)[C@@H](OC)CN(C)C2=O	8.81%
CCCN1[C@@H]2c3ccc(-c4ccc(F)cc4)c(=O)n3C[C@@H]2[C@@H](CO)[C@@H]1C(=O)N[C@@H](C)c1ccccc1	-8.45%
COc1ccccc1-c1ccc2c(c1)O[C@@H](CN(C)C(=O)c1ccccc1)[C@@H](C)CN([C@@H](C)CO)S2(=O)=O	29.9%
COCC(=O)Nc1ccc2c(c1)OC[C@H](C)N(Cc1ccccc1)C[C@@H](C)[C@@H](OC)CN(C)C2=O	5.39%
CCCC(=O)Nc1ccc2c(c1)C(=O)N(C)C[C@H](OC)[C@@H](C)CN(S(=O)(=O)c1cn(C)cn1)[C@@H](C)CO2	-11.7%
C[C@H]1CCCCO[C@@H](CN(C)Cc2ccc(C(=O)O)cc2)[C@@H](C)CN([C@@H](C)CO)C(=O)c2cc(NC(=O)Nc3ccc4c(c3)OCO4)ccc2O1	-7.43%
CCC(=O)N(C)C[C@@H]1Oc2cc(C#CCC3CCCC3)ccc2S(=O)(=O)N([C@H](C)CO)C[C@H]1C	29.4%
COc1cc(O)c2c(c1)oc(=O)c1c3cc(O)c(O)cc3oc21	14.5%
CNC(=O)C[C@H]1CC[C@H]2[C@H](COc3ccc(NC(=O)c4ccccc4F)cc3C(=O)N2C)O1	-13.3% [at 1.95 µM]
CNC(=O)C[C@@H]1CC[C@H]2[C@@H](COc3ccc(NC(=O)c4ccccc4F)cc3C(=O)N2C)O1	-11.2% [at 1.95 µM]
O=C(Nc1ccc2c(c1)OCO2)N[C@@H]1C=C[C@H](CC(=O)N2CCN(c3ccccc3)CC2)O[C@H]1CO	18.2%
CO[C@@H]1CN(C)C(=O)c2ccc(NC(=O)c3ccc(F)cc3)cc2OC[C@H](C)N(C(=O)CN(C)C)C[C@@H]1C	-20.6% [at 1.95 µM]
